# How the values were obtained:
# Experiment in all cases: DAPPL (digital affinity profiling via proximity ligation, sequencing); 10 mM Tris-HCl pH 7.5, 50 mM NaCl, 1 mM DTT, 4% glycerol, room temperature, 30 min; GST-TFs on glutathione beads, 16-mer random dsDNA library, 0.1% formaldehyde crosslink after washing; high values mean tight binding
# FLI1 = biological target: T1, FLI1 (Homo sapiens, UniProt Q01543 1-452); settings: protein: recombinant; tags: N-terminal GST; dsDNA, one strand shown
# T1 sequence: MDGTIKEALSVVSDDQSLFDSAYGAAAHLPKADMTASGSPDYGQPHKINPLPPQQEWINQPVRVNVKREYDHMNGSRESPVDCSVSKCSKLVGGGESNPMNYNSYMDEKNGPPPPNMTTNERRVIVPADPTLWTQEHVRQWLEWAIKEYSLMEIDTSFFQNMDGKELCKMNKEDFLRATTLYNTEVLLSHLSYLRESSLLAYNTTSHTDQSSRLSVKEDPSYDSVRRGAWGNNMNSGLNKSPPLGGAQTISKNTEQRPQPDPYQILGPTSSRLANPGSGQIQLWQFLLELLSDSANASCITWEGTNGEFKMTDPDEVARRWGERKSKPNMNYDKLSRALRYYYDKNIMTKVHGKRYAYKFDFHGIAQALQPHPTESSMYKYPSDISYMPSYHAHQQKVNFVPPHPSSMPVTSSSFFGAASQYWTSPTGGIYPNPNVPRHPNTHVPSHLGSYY
# Procedure, shortened: (§1)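 In yeast, human transcription factors were expressed with a GST fusion, then pulled down on glutathione beads and given DNA barcodes. Pooled with a tag-only sample, they were exposed to 200 nmole of a 16-mer random double-stranded DNA library (Tris/NaCl/DTT/glycerol buffer, room temperature, 30 min), washed, crosslinked with 0.1% formaldehyde, proximity-ligated using BsaI/T4 ligase for 1 h at 37 °C, PCR-amplified and read on an Illumina NextSeq500. Each hexamer's frequency of reads for a factor, divided by the matching frequency for the tag-only sample, gives the binding signal.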
# ELK1 = biological target: T2, ELK1 (Homo sapiens, UniProt P19419 1-428); settings: protein: recombinant; tags: N-terminal GST; dsDNA, one strand shown
# T2 sequence: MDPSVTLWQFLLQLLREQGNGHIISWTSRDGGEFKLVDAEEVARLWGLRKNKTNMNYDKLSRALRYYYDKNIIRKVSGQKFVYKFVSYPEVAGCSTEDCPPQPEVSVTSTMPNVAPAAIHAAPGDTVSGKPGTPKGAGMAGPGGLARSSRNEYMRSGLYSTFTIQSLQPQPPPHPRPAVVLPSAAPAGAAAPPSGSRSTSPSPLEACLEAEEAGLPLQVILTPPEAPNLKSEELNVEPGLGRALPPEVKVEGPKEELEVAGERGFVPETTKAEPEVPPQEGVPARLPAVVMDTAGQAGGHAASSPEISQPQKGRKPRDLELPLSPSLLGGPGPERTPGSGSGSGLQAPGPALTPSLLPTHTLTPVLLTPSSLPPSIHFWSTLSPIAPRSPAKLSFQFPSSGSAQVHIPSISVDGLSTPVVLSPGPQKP
# Procedure, shortened: as §1
# GABPA = biological target: T3, GABPA (Homo sapiens, UniProt Q06546 1-454); settings: protein: recombinant; tags: N-terminal GST; dsDNA, one strand shown
# T3 sequence: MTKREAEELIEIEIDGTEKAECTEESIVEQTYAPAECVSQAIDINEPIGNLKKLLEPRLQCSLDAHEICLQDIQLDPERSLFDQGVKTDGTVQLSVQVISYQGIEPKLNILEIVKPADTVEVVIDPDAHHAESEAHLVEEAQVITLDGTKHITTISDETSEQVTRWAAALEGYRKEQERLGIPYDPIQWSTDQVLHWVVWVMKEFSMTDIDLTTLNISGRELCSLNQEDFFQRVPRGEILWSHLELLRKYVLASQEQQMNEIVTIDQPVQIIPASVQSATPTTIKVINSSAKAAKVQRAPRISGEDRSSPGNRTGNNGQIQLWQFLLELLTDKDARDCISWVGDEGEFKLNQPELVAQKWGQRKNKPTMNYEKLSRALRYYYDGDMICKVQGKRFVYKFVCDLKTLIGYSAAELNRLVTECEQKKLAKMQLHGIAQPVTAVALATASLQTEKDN
# Procedure, shortened: as §1
# ERG = biological target: T4, ERG (Homo sapiens, UniProt P11308 1-479); settings: protein: recombinant; tags: N-terminal GST; dsDNA, one strand shown
# T4 sequence: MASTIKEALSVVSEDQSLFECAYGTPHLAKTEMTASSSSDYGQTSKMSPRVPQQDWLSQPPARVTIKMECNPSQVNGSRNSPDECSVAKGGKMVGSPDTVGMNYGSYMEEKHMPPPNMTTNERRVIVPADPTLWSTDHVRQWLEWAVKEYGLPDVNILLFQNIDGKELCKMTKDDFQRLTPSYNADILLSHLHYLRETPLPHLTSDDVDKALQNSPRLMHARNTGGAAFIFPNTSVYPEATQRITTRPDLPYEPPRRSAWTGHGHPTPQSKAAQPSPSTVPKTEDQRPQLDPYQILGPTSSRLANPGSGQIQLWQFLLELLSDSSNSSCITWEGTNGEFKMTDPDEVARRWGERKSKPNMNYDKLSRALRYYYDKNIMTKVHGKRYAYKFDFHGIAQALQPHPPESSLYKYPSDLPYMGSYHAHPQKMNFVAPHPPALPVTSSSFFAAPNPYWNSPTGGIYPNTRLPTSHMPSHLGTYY
# Procedure, shortened: as §1
# ELF1 = ELF1 (Homo sapiens, UniProt P32519 1-619); settings: protein: recombinant; tags: N-terminal GST; dsDNA, one strand shown
# Procedure, shortened: as §1
# EHF = biological target: T5, EHF (Homo sapiens, UniProt Q9NZC4 1-300); settings: protein: recombinant; tags: N-terminal GST; dsDNA, one strand shown
# T5 sequence: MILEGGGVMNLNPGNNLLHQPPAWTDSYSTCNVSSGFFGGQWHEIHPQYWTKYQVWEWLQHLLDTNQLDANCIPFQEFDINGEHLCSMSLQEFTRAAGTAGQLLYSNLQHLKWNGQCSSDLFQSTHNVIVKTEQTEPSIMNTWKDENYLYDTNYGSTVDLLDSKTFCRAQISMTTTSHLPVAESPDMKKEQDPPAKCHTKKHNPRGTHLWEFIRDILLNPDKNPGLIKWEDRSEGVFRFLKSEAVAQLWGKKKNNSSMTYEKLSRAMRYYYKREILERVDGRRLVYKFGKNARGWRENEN
# Procedure, shortened: as §1
# SPI1 = SPI1 (Homo sapiens, UniProt P17947 1-270); settings: protein: recombinant; tags: N-terminal GST; dsDNA, one strand shown
# Procedure, shortened: as §1
# SPIB = SPIB (Homo sapiens, UniProt Q01892 1-262); settings: protein: recombinant; tags: N-terminal GST; dsDNA, one strand shown
# Procedure, shortened: as §1
# ELK3 = biological target: T6, ELK3 (Homo sapiens, UniProt P41970 1-407); settings: protein: recombinant; tags: N-terminal GST; dsDNA, one strand shown
# T6 sequence: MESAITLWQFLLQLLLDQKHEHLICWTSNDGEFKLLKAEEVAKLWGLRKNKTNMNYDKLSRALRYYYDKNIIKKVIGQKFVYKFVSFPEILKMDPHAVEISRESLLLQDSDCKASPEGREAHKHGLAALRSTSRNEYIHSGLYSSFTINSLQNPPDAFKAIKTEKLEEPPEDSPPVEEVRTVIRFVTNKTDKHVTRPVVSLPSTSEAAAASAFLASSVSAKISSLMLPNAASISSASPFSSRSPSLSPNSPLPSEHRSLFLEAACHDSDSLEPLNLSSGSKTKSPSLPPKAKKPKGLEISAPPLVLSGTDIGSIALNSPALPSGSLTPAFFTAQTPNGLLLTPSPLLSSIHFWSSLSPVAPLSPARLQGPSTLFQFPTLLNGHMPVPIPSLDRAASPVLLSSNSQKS
# Procedure, shortened: as §1
# FEV = biological target: T7, FEV (Homo sapiens, UniProt Q99581 1-238); settings: protein: recombinant; tags: N-terminal GST; dsDNA, one strand shown
# T7 sequence: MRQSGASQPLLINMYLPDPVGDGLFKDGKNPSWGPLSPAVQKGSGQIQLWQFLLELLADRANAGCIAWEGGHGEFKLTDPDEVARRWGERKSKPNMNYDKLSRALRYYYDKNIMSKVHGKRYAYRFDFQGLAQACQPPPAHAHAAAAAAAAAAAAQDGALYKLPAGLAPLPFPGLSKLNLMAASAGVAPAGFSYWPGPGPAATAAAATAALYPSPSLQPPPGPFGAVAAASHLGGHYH
# Procedure, shortened: as §1
# ETV5 = ETV5 (Homo sapiens, UniProt P41161 1-510); settings: protein: recombinant; tags: N-terminal GST; dsDNA, one strand shown
# Procedure, shortened: as §1
# HSF1 = HSF1 (Homo sapiens, UniProt Q00613 1-529); settings: protein: recombinant; tags: N-terminal GST; chain copies: 3; dsDNA, one strand shown
# Procedure, shortened: as §1
# SPIC = biological target: T8, SPIC (Homo sapiens, UniProt Q8N5J4 1-248); settings: protein: recombinant; tags: N-terminal GST; dsDNA, one strand shown
# T8 sequence: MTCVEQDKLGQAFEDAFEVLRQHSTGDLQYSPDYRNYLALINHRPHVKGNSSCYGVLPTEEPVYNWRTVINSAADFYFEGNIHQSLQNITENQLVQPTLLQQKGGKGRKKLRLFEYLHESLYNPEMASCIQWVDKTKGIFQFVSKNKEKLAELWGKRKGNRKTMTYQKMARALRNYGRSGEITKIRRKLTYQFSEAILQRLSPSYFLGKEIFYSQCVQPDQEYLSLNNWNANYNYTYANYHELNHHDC
# Procedure, shortened: as §1
# ELF4 = ELF4 (Homo sapiens, UniProt Q99607 1-663); settings: protein: recombinant; tags: N-terminal GST; dsDNA, one strand shown
# Procedure, shortened: as §1
# ELK4 = biological target: T9, ELK4 (Homo sapiens, UniProt P28324-2 1-405); settings: protein: recombinant; tags: N-terminal GST; dsDNA, one strand shown
# T9 sequence: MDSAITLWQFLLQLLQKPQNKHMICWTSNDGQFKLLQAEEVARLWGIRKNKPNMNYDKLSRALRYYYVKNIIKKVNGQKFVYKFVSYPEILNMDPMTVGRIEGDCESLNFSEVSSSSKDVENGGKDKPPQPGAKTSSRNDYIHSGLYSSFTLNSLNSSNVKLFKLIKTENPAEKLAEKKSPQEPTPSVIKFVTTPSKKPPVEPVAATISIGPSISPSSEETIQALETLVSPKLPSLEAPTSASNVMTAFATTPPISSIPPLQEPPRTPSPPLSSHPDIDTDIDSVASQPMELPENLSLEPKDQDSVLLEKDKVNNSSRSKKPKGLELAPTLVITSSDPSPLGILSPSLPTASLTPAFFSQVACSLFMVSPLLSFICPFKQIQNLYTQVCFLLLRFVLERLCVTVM
# Procedure, shortened: as §1
# ETV2 = biological target: T10, ETV2 (Homo sapiens, UniProt O00321 1-342); settings: protein: recombinant; tags: N-terminal GST; dsDNA, one strand shown
# T10 sequence: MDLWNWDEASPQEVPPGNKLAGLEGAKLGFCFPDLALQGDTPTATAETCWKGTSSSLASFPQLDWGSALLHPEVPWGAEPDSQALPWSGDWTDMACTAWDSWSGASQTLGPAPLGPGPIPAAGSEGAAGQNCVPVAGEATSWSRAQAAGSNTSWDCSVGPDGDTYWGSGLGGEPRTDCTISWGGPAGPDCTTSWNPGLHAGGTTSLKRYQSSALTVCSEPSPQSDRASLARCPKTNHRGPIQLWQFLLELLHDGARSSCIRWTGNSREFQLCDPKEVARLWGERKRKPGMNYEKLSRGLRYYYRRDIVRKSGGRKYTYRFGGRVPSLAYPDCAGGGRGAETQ
# Procedure, shortened: as §1
# ELF3 = biological target: T11, ELF3 (Homo sapiens, UniProt P78545 1-371); settings: protein: recombinant; tags: N-terminal GST; dsDNA, one strand shown
# T11 sequence: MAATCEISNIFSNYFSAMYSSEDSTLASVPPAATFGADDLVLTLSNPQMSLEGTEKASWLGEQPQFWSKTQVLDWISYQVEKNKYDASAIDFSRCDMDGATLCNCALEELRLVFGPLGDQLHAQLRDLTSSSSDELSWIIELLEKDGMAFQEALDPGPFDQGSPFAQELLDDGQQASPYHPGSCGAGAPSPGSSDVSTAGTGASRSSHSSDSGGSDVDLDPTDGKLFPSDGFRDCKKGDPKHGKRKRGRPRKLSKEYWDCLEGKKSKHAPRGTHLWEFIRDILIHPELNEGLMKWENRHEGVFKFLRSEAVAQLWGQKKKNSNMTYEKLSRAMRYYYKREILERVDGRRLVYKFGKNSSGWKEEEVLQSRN
# Procedure, shortened: as §1
# ETV1 = ETV1 (Homo sapiens, UniProt P50549 1-477); settings: protein: recombinant; tags: N-terminal GST; dsDNA, one strand shown
# Procedure, shortened: as §1
# Sequence of SPIB (Q01892 whole entry): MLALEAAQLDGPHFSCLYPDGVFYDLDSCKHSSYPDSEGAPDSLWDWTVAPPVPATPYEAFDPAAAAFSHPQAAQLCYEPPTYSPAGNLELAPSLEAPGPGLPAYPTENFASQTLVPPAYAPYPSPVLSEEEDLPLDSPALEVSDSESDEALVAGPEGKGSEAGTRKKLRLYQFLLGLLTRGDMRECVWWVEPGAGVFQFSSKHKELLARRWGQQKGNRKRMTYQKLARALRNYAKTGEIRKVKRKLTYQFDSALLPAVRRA
# Sequence of ETV1 (P50549 whole entry): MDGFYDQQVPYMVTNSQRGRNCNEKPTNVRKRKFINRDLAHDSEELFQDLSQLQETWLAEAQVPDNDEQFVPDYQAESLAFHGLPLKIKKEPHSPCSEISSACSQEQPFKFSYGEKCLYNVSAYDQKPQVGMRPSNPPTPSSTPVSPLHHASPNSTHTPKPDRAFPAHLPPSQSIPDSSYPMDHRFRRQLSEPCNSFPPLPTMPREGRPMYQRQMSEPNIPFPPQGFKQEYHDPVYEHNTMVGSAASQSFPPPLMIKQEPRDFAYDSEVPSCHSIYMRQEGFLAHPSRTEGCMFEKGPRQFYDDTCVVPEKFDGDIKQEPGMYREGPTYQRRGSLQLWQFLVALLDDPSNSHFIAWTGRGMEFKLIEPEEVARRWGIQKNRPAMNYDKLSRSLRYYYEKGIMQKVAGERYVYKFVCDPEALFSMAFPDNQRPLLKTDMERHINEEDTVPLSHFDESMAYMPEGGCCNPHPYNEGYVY
# Sequence of ETV5 (P41161 whole entry): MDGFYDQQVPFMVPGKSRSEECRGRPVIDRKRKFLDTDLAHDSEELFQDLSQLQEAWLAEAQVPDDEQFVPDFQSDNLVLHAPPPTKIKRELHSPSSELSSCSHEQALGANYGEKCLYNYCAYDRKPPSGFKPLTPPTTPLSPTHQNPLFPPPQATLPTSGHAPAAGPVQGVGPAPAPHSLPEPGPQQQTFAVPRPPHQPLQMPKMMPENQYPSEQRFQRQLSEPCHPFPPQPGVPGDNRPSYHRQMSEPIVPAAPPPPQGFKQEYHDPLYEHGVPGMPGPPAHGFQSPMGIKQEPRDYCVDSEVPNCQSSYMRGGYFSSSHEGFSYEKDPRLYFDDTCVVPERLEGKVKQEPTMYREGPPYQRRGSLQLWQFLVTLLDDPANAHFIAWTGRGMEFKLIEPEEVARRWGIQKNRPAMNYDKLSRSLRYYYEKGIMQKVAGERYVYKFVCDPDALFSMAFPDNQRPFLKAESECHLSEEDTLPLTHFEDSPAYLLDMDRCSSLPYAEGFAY
# Sequence of HSF1 (Q00613 whole entry): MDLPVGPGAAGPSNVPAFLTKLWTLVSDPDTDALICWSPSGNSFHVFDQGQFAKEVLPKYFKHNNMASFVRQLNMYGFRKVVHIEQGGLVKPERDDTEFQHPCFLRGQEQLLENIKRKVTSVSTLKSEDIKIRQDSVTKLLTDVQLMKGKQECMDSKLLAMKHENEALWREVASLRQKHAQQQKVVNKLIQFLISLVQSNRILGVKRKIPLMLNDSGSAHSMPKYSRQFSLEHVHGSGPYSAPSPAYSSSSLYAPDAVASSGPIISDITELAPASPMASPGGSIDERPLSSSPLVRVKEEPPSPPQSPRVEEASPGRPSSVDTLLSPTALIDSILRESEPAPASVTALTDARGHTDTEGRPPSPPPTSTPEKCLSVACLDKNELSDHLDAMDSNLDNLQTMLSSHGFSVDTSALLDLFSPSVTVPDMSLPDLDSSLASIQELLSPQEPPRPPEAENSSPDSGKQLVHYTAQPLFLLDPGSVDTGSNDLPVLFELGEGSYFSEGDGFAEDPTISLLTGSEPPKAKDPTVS
# Sequence of ELF1 (P32519 whole entry): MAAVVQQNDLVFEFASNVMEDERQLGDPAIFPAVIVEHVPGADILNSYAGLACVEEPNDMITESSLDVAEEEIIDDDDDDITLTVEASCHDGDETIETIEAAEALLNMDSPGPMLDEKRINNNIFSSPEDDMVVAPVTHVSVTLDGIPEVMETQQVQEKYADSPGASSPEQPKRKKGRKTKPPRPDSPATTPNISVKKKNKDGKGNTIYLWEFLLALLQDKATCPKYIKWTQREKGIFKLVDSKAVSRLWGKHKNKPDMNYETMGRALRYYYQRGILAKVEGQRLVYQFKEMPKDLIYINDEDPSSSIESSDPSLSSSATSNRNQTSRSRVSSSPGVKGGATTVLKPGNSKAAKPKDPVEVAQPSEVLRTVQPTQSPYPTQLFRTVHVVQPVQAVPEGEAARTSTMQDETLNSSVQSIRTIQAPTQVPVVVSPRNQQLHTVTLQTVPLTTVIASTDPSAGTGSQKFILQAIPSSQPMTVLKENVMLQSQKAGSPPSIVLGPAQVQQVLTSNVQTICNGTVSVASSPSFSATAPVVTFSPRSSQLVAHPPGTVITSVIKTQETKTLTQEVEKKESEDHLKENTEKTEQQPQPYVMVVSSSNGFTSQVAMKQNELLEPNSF
# Sequence of ELF4 (Q99607 whole entry): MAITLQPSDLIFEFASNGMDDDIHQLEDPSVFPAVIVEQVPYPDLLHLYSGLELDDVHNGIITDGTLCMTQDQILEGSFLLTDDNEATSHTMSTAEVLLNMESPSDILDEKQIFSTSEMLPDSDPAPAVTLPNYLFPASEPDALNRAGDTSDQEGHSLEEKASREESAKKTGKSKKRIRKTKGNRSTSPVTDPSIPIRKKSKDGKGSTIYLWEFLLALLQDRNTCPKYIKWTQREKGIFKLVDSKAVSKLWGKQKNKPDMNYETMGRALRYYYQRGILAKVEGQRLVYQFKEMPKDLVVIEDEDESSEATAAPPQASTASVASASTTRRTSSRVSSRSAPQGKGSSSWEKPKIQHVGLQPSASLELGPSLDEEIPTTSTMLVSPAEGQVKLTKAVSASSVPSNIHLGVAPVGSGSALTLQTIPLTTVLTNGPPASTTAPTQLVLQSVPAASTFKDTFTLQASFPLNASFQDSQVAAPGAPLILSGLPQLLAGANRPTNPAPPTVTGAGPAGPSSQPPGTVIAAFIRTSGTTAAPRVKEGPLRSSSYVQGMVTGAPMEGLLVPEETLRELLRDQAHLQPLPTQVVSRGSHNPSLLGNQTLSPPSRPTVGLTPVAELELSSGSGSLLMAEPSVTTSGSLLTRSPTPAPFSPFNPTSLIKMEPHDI
sequence,measurement,setting,value
GGAAAT,binding signal,FLI1,"2.51 fold enrichment (6-mer frequency, TF over GST control)"
same,binding signal,ELK1,"2.64 fold enrichment (6-mer frequency, TF over GST control)"
same,binding signal,GABPA,"2.39 fold enrichment (6-mer frequency, TF over GST control)"
same,binding signal,ERG,"3.22 fold enrichment (6-mer frequency, TF over GST control)"
same,binding signal,ELF1,"2.39 fold enrichment (6-mer frequency, TF over GST control)"
same,binding signal,EHF,"3.06 fold enrichment (6-mer frequency, TF over GST control)"
same,binding signal,SPI1,"2.6 fold enrichment (6-mer frequency, TF over GST control)"
same,binding signal,SPIB,"2.88 fold enrichment (6-mer frequency, TF over GST control)"
same,binding signal,ELK3,"2.69 fold enrichment (6-mer frequency, TF over GST control)"
same,binding signal,FEV,"4 fold enrichment (6-mer frequency, TF over GST control)"
same,binding signal,ETV5,"3.05 fold enrichment (6-mer frequency, TF over GST control)"
same,binding signal,HSF1,"1.29 fold enrichment (6-mer frequency, TF over GST control)"
same,binding signal,SPIC,"2.47 fold enrichment (6-mer frequency, TF over GST control)"
same,binding signal,ELF4,"2.4 fold enrichment (6-mer frequency, TF over GST control)"
same,binding signal,ELK4,"2.13 fold enrichment (6-mer frequency, TF over GST control)"
same,binding signal,ETV2,"2.4 fold enrichment (6-mer frequency, TF over GST control)"
same,binding signal,ELF3,"2.74 fold enrichment (6-mer frequency, TF over GST control)"
same,binding signal,ETV1,"2.69 fold enrichment (6-mer frequency, TF over GST control)"

# — PMC7862700, “An all-to-all approach to the identification of sequence-specific readers for epigenetic DNA modifications on cytosine”
